experiment: resazurin metabolic signal in HepG2 cells – cell-based, resazurin fluorescence, 24 h, PK04 Diversity Set, profiling panel (AID 1172); conditions: HepG2 viability, higher = more signal; also: test concentration not given here

**Q.** With `C=C(COC)C(=O)CC[C@H](OC(=O)c1ccccc1-c1ccccc1C(=O)O)c1cccc(OCCO)c1` as the molecule, how does the z-score read?
**A.** -1.06

**Q.** With `C=CC[C@@]1(C(=O)NCC(O)CO)N=C(c2ccc(OCCCO)cc2)O[C@@H]1c1ccccc1CN=[N+]=[N-]` (some centres not stated) as the molecule, how does the z-score read?
**A.** -0.192

**Q.** For `O=C(CS)NCCCCCCNC(=O)[C@@H]1C[C@@H]2C(=O)N[C@@H](Cc3ccccc3)C(=O)N2[C@@H]1c1ccc(O)cc1`, which z-score is on record?
**A.** -0.306

**Q.** With `C=CC[C@]1(C(=O)N2CCCCC2)N=C(c2ccc(OCCCO)cc2)O[C@H]1c1ccccc1N=[N+]=[N-]` as the molecule, how does the z-score read?
**A.** -0.0748

**Q.** With `COC(=O)[C@@]1(Cc2ccc(OC)cc2)[C@H]2c3cc(C(=O)N(C)C)n(Cc4ccc(C)c(F)c4F)c3C[C@H]2CN1C(=O)c1ccccc1` as the molecule, how does the z-score read?
**A.** 0.819

**Q.** Which z-score does the source give for `[N-]=[N+]=NCc1ccccc1C[C@]1(C(=O)N2CCCCC2)N=C(c2ccc(OCCCO)cc2)O[C@H]1c1ccccc1CN=[N+]=[N-]` here?
**A.** -0.182

**Q.** For `CC(C)[Si](OCC[C@H]1O[C@]2(C(=O)N(Cc3ccccc3)c3ccccc32)[C@@H](C)[C@@H]1[Si](C)(C)O)(C(C)C)C(C)C`, which z-score is on record?
**A.** -0.563

**Q.** Which z-score does the source give for `C=CCC(OC(C)=O)[C@@H]1[C@@H](N(Cc2ccc(-c3cccc(C(F)(F)F)c3)o2)C(=O)Cc2ccc(F)cc2)c2cc(OCCCO)ccc2N1C(=O)c1ccc(-c2ccccc2)cc1` (some centres not stated) here?
**A.** -0.138

**Q.** With `C=C[C@H](OC)[C@@H](OC(=O)Nc1ccc(SC)cc1)c1ccc(O)c(F)c1` as the molecule, how does the z-score read?
**A.** -0.0359

**Q.** Which z-score does the source give for `O=C1O[C@H](c2ccccc2)[C@H](c2ccccc2)N2[C@H]1[C@@H](C(=O)NC[C@H](O)c1ccccc1)[C@]1(C(=O)Nc3ccc(C#CC4(O)CCCCCC4)cc31)[C@H]2c1ccc(OCCO)cc1` here?
**A.** -0.148

**Q.** Which z-score does the source give for `CC(C)C[C@@H]1NC(=O)[C@H](CC(C)C)NC(=O)[C@@]23C(=O)N[C@@H](Cc4ccccc4)C2[C@H](C)[C@@]2(C)O[C@H]2C3/C=C/CC/C=C/CNC1=O` (some centres not stated) here?
**A.** -0.0096

**Q.** For `O=C1NC(=O)C2C1C=CC(C(O)C=Cc1ccc([N+](=O)[O-])cc1)N2Nc1ccccn1` (configuration not stated), which z-score is on record?
**A.** -0.629

**Q.** For `NC(=O)NCC#Cc1ccc2c(c1)[C@]1(C(=O)N2)[C@H](C(N)=O)[C@H]2C(=O)O[C@H](c3ccccc3)[C@H](c3ccccc3)N2[C@@H]1c1ccccc1OCCO`, which z-score is on record?
**A.** 0.979

**Q.** With `CCOC(=O)C[C@H]1[C@H](OC(=O)c2cc3ccccc3oc2=O)[C@@H](NC(=O)C2CCCCC2)c2cc(OCCCO)ccc2N1C(=O)c1ccc2ccccc2n1` as the molecule, how does the z-score read?
**A.** -0.35

**Q.** Which z-score does the source give for `COc1cc2c(cc1OC)CN(C(=O)[C@H]1[C@@H]3C(=O)O[C@@H](c4ccccc4)[C@@H](c4ccccc4)N3[C@@H](c3ccc(O)cc3)[C@]13C(=O)Nc1ccc(C#CC4(O)CCCCCC4)cc13)CC2` here?
**A.** 0.496

**Q.** With `O=C1OCCC/C=C\[C@H]2OC34C=CCN(CCN5CCOCC5)C(=O)[C@H]3N(CCCCCO)C(=O)[C@@H]4C12` (some centres not stated) as the molecule, how does the z-score read?
**A.** -0.567

**Q.** With `C[N+](C)(C)CCCCNC(=O)[C@H]1C[C@H]2C(=O)NCC(=O)N2[C@H]1c1cccc(OCCO)c1` as the molecule, how does the z-score read?
**A.** 0.052

**Q.** Which z-score does the source give for `O=C1C[C@@](C(=O)NC2CC2)(c2ccc([N+](=O)[O-])cc2)[C@@H](c2ccc(CO)cc2I)N1CC12CC3CC(CC(C3)C1)C2` here?
**A.** -3.54

**Q.** Which z-score does the source give for `C=C(CCCC)/C(=C/C[C@@H](OC(=O)c1ccncc1)c1cccc(OCCO)c1)c1cc(C(=O)OC)ccc1OC` here?
**A.** 1.02

**Q.** With `Cc1ccc(S[C@]2(C(=O)NCCCN(C)C)CC(=O)N(Cc3ccccc3)[C@@H]2c2ccc(CO)cc2I)cc1` as the molecule, how does the z-score read?
**A.** -0.896

**Q.** With `O=C1O[C@H](c2ccccc2)[C@H](c2ccccc2)N2[C@H]1[C@@H](C(=O)Nc1nc3ccccc3s1)[C@]1(C(=O)Nc3ccc(C#CC4(O)CCCCCC4)cc31)[C@H]2c1ccc(O)cc1` as the molecule, how does the z-score read?
**A.** -0.629

**Q.** For `O=C(NCc1ccccc1)[C@@]1(Cc2ccccc2)COC(c2ccc(OCCCO)cc2)=N1`, which z-score is on record?
**A.** -2.41

**Q.** With `C=C(CCCC)/C(=C/C[C@@H](OC(=O)c1ccncc1)c1ccc(CO)o1)c1cnc2ccccc2c1` as the molecule, how does the z-score read?
**A.** -0.0346

**Q.** With `O=C1C2C=CC(C(O)C#Cc3ccccc3)N(Nc3ccccc3)C2C(=O)N1c1ccccc1` (configuration not stated) as the molecule, how does the z-score read?
**A.** 0.198

**Q.** For `CCCC=C(CCC)[C@@H](NC(=O)c1ccc(C(F)(F)F)cc1)c1ccccc1`, which z-score is on record?
**A.** -0.421

**Q.** Which z-score does the source give for `COc1ccc(NN2C(C(O)c3cc(OC)c(OC)c(OC)c3)C=CC3C(=O)N(C4CCCCC4)C(=O)C32)cc1` (configuration not stated) here?
**A.** -0.665

**Q.** For `C#CCCCON=C1C[C@@H](O)[C@@H](O)[C@@H]2[C@@H]3C(=O)N(Cc4ccc5c(c4)OCO5)C(=O)[C@@H]3CC[C@@H]12`, which z-score is on record?
**A.** 0.606
